Reference: PubChem BioAssay (EPA / NIEHS)
“And” between values parts separate entries of the source, which are not always exact repeats. Identical values can stand only once. Inconclusive results are not listed. Some compounds were tested as several samples or in several runs, with calls that do not always agree. The source made the active and inactive calls. How the source made its calls, unless noted: active means hit-call score of the fitted dose curve at least 0.9, where 1 is the maximum; inactive means score below 0.9.

Legend:
[1] = read-out: Interleukin-8 (IL8), CXCL8 (gene 3576); assay: BSK_3C_IL8: BioMAP Diversity Plus: 3C Assay for Interleukin-8 (IL8) Biomarker Activity (AID 2283020); details: primary human endothelial cells (HUVEC); actives raise or lower the signal
How it was run: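 IL-8 was measured by ELISA in HUVEC cultures 24 h after chemical dosing, with gain or loss of signal fitted relative to DMSO. Parallel SRB total-protein staining tracked overt cytotoxicity.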

[2] = read-out: Monokine induced gamma interferon (MIG), CXCL9 (gene 4283); assay: BSK_3C_MIG: BioMAP Diversity Plus: 3C Assay for Monokine induced gamma interferon (MIG) Biomarker Activity (AID 2283021); details: primary human endothelial cells (HUVEC); actives raise or lower the signal;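 on AC50: MIG protein level measured by immunoassay in the treated endothelial cultures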
How it was run: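 ELISA measurement of MIG in human umbilical vein endothelial cells 24 h after treatment. Cytotoxicity tracked by SRB staining in parallel cultures; gain or loss of signal fitted relative to DMSO.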

[3] = target: human Vitamin D Receptor (VDR), VDR (gene 7421) (UniProt P11473); assay: ATG_VDR_TRANS: Attagene TRANS-FACTORIAL HepG2 Assay for human Vitamin D Receptor (VDR) (AID 2283022; active means hit-call score of the fitted dose curve at least 0.9, where 1 is the maximum)
How it was run: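 HepG2 cells were transiently transfected with multiple GAL4-UAS reporter units, so signal reflects exogenous chimeric receptor-Gal4 activity. After 24 h compound exposure, reporter mRNA was measured by RT-PCR, fluorescent labelling and capillary electrophoresis, fitted for gain of signal versus DMSO.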

[4] = read-out: Matrix Metallopeptidase 1 (MMP1), MMP1 (gene 4312); assay: BSK_BE3C_MMP1: BioMAP Diversity Plus: BE3C Assay for Matrix Metallopeptidase 1 (MMP1) Biomarker Activity (AID 2283024); details: primary human bronchial epithelial cells; actives raise or lower the signal
How it was run: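 ELISA measurement of MMP-1 after 24 h compound exposure of primary human bronchial epithelial cells. Changes in either direction fitted relative to DMSO; parallel SRB staining checked overt cytotoxicity.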

[5] = BSK_3C_Vis: BioMAP Diversity Plus: 3C Assay for Morphology Visualization (AID 2283025); details: primary human endothelial cells (HUVEC);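 further: fitted both ways so gain or loss versus DMSO counts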;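 on AC50: light microscopy image of cell morphology used as background control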
How it was run: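 Light-microscopy visualization of HUVEC cultures at 24 h post-treatment, with DMSO as baseline for bidirectional fitting.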

[6] = read-out: Pselectin, SELP (gene 6403); assay: BSK_4H_Pselectin: BioMAP Diversity Plus: 4H Assay for Pselectin Biomarker Activity (AID 2283026); details: primary human endothelial cells (HUVEC); actives raise or lower the signal
How it was run: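 ELISA of surface P-selectin on HUVEC, 24 h after dosing, with parallel SRB staining (0.1% after 10% TCA fixation, 560 nm) for overt cytotoxicity. Activity fitted in both directions relative to DMSO.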

[7] = BSK_4H_SRB: Viability Assessment in the BioMAP Diversity Plus: 4H Assay (AID 2283027); details: primary human endothelial cells (HUVEC);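 further: cells exposed to compound for 24 h before staining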;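 on AC50: curves fitted both ways versus DMSO so AC50 may be loss or gain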
How it was run: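 Cytotoxicity readout: sulforhodamine B (0.1%) staining of total protein after 10% TCA fixation, measured at 560 nm in human umbilical vein endothelium at 24 h. DMSO set the baseline; fitting was bidirectional.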

[8] = read-out: Thrombomodulin, THBD (gene 7056); assay: BSK_3C_Thrombomodulin: BioMAP Diversity Plus: 3C Assay for Thrombomodulin Biomarker Activity (AID 2283029); details: primary human endothelial cells (HUVEC); actives raise or lower the signal
How it was run: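 ELISA measurement of thrombomodulin on HUVEC surface 24 h after chemical dosing; activity fitted in both directions relative to DMSO vehicle.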

[9] = read-out: Urokinase-type plasminogen activator receptor (uPAR), PLAUR (gene 5329); assay: BSK_4H_uPAR: BioMAP Diversity Plus: 4H Assay for Urokinase-type plasminogen activator receptor (uPAR) Biomarker Activity (AID 2283030); details: primary human endothelial cells (HUVEC); actives raise or lower the signal
How it was run: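 Primary human umbilical vein endothelial cells were exposed to chemical for 24 h before cell-surface uPAR was quantified by ELISA. Activity was fitted bidirectionally against the DMSO negative control baseline.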

[10] = read-out: Vascular endothelial growth factor receptor 2 (Homo sapiens) (UniProt P35968); assay: BSK_4H_VEGFRII: BioMAP Diversity Plus: 4H Assay for Vascular endothelial growth factor receptor 2 (VEGFR2) Biomarker Activity (AID 2283031); details: primary human endothelial cells (HUVEC); actives raise or lower the signal;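 on AC50: cell-surface VEGFR2 protein level quantified by ELISA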
How it was run: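 Primary human umbilical vein endothelial cells in the BioMAP 4H system were dosed with test chemical, and 24 h later VEGFRII was measured by ELISA. Activity was fitted bidirectionally against DMSO as negative control and baseline.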

[11] = read-out: Human Leukocyte Antigen - DR isotype (HLADR), HLA-DRA (gene 3122); assay: BSK_BE3C_HLADR: BioMAP Diversity Plus: BE3C Assay for Human Leukocyte Antigen - DR isotype (HLADR) Biomarker Activity (AID 2283032); details: primary human bronchial epithelial cells; actives raise or lower the signal
How it was run: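 Cell-surface HLA-DR ELISA readout at 24 h after dosing in the BE3C primary human lung bronchial epithelial system; gain or loss of signal against DMSO, with parallel sulforhodamine B staining of total protein for overt cytotoxicity.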

[12] = read-out: Vascular cell adhesion molecule 1 (VCAM1), VCAM1 (gene 7412); assay: BSK_4H_VCAM1: BioMAP Diversity Plus: 4H Assay for Vascular cell adhesion molecule 1 (VCAM1) Biomarker Activity (AID 2283033); details: primary human endothelial cells (HUVEC); actives raise or lower the signal
How it was run: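 VCAM-1 ELISA read 24 h after chemical dosing of HUVEC in the BioMAP 4H system, with gain or loss of signal fitted relative to DMSO. Parallel SRB staining (560 nm) checked overt cytotoxicity.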

[13] = read-out: Interferon-gamma inducible Protein 10 (IP10), CXCL10 (gene 3627); assay: BSK_BE3C_IP10: BioMAP Diversity Plus: BE3C Assay for Interferon-gamma inducible Protein 10 (IP10) Biomarker Activity (AID 2283034); details: primary human bronchial epithelial cells; actives raise or lower the signal
How it was run: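 IP-10 quantified by ELISA in human primary bronchial epithelial cell cultures at 24 hours post-dosing. Gain or loss of signal fitted relative to DMSO; parallel SRB staining assessed overt cytotoxicity.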

[14] = read-out: Monokine induced gamma interferon (MIG), CXCL9 (gene 4283); assay: BSK_BE3C_MIG: BioMAP Diversity Plus: BE3C Assay for Monokine induced gamma interferon (MIG) Biomarker Activity (AID 2283035); details: primary human bronchial epithelial cells; actives raise or lower the signal
How it was run: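 hu bronchial epithelial 1° cells, 24 h cpd; MIG by ELISA; bidirectional fit, DMSO = baseline.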

[15] = read-out: Transforming growth factor beta 1 (TGFb1), TGFB1 (gene 7040); assay: BSK_BE3C_TGFb1: BioMAP Diversity Plus: BE3C Assay for Transforming growth factor beta 1 (TGFb1) Biomarker Activity (AID 2283036); details: primary human bronchial epithelial cells; actives raise or lower the signal
How it was run: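 ELISA readout of TGF-b1 from human lung bronchial epithelial primary cells, taken 24 h post-treatment. Gain or loss of signal fitted relative to DMSO baseline, with parallel SRB staining for overt cytotoxicity.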

[16] = read-out: Plasminogen activator inhibitor-1 (PAI1), SERPINE1 (gene 5054); assay: BSK_BE3C_PAI1: BioMAP Diversity Plus: BE3C Assay for Plasminogen activator inhibitor-1 (PAI1) Biomarker Activity (AID 2283037); details: primary human bronchial epithelial cells; actives raise or lower the signal
How it was run: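 PAI-1 was measured by ELISA in human primary bronchial epithelial cultures 24 h after chemical dosing, with cytotoxicity checked by SRB total-protein staining in parallel cultures. Activity was fitted in both directions relative to DMSO.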

[17] = read-out: urokinase plasminogen activator (uPA), PLAU (gene 5328); assay: BSK_BE3C_uPA: BioMAP Diversity Plus: BE3C Assay for urokinase plasminogen activator (uPA) Biomarker Activity (AID 2283038); details: primary human bronchial epithelial cells; actives raise or lower the signal
How it was run: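 Human primary bronchial epithelial cells were exposed to chemical for 24 h, then uPA levels were measured by ELISA. Responses were fitted bidirectionally against DMSO as negative control and baseline. Parallel SRB staining of total protein gauged overt cytotoxicity.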

[18] = read-out: Urokinase-type plasminogen activator receptor (uPAR), PLAUR (gene 5329); assay: BSK_BE3C_uPAR: BioMAP Diversity Plus: BE3C Assay for Urokinase-type plasminogen activator receptor (uPAR) Biomarker Activity (AID 2283039); details: primary human bronchial epithelial cells; actives raise or lower the signal
How it was run: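 uPAR levels were measured by ELISA after 24 h compound treatment of primary human bronchial epithelial cells, fitted in both directions relative to DMSO. Parallel SRB staining served as the cytotoxicity read-out.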

[19] = BSK_BE3C_SRB: Viability Assessment in the BioMAP Diversity Plus: BE3C Assay (AID 2283028); details: primary human bronchial epithelial cells
How it was run: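 Human primary bronchial epithelial cells were exposed to test chemicals for 24 h. Total protein in parallel cultures was then measured by staining with 0.1% sulforhodamine B after 10% TCA fixation, with absorbance read at 560 nm. Activity was fitted bidirectionally against DMSO.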

[20] = BSK_3C_SRB: Viability Assessment in the BioMAP Diversity Plus: 3C Assay (AID 2283023); details: primary human endothelial cells (HUVEC);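 further: fitted both ways against DMSO so a hit may be signal rise or drop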
How it was run: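 Primary human umbilical vein endothelial cells in the 3C system were read 24 h after compound dosing. Total protein was stained with 0.1% sulforhodamine B after 10% TCA fixation and read at 560 nm, with bidirectional fitting against DMSO as baseline.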

Measured: AC50

Sequence of human Vitamin D Receptor (VDR), VDR (gene 7421) (P11473 whole entry, looked up, the tested form may be a part): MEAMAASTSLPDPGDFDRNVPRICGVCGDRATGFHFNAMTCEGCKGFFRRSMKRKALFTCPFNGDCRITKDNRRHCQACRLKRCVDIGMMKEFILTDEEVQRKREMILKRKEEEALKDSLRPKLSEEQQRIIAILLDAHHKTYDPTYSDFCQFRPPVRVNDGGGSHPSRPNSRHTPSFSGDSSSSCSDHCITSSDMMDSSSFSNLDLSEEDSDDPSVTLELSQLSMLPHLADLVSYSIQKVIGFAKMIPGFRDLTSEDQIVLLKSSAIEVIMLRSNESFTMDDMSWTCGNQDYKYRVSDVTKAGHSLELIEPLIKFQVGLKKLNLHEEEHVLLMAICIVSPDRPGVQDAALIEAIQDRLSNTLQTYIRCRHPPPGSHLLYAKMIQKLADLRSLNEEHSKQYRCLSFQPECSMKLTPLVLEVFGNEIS

Cc1cc(C)nc(NC(=O)NS(=O)(=O)c2ccccc2C(=O)OC2COC2)n1
not listed: [19] | [20]
inactive: all other assays above

CC(C)(C)C(O)C(Oc1ccc(Cl)cc1)n1cncn1 (stereo not given)
active: [11] 24.2 µM
inactive: [1] | [2] | [3] | [4] | [5] | [6] | [7] | [8] | [9] | [10] | [11] | [12] | [13] | [15] | [16] | [17] | [18]

O=C(O)C(F)(F)C(F)(F)C(F)(F)C(F)(F)C(F)(F)C(F)(F)C(F)(F)F
active: [1] 30 µM and 16 µM and 22.5 µM | [4] 25.8 µM [middle of 5 runs] | [9] 1.49 µM | [13] 43.9 µM [middle of 4 runs]
inactive: [1] | [2] | [3] | [4] | [5] | [6] | [7] | [19] | [8] | [9] | [10] | [11] | [12] | [13] | [15] | [16] | [17] | [18]

CC1(c2ccc(Oc3ccccc3)cc2)OC(=O)N(Nc2ccccc2)C1=O (stereo not given)
active: [1] 24 µM | [2] 32.3 µM | [20] 28.5 µM | [5] 16.3 µM | [6] 31.7 µM | [7] 20 µM | [9] 16.1 µM | [10] 20 µM | [12] 15.3 µM | [13] 15 µM
inactive: [4] | [8] | [11] | [15] | [16] | [17] | [18]

COC(=O)c1ccccc1S(=O)(=O)NC(=O)N(C)c1nc(C)nc(OC)n1
active: [6] 12.9 µM | [15] 0.148 µM
not listed: [3] | [14] | [19] | [20]
inactive: all other assays above

ClC1C(Cl)C(Cl)C(Cl)C(Cl)C1Cl (stereo not given)
inactive: [1] | [2] | [20] | [4] | [5] | [6] | [7] | [8] | [9] | [10] | [11] | [12] | [13] | [15] | [16] | [17] | [18]
active: [20] 18.5 µM and 28.3 µM and 20 µM | [5] 38.6 µM | [6] 5.2 µM | [7] 20 µM

CCCN(CCOc1c(Cl)cc(Cl)cc1Cl)C(=O)n1ccnc1
active: [6] 33.8 µM | [7] 29.8 µM | [8] 12 µM | [11] 29.3 µM | [13] 29.9 µM | [16] 30.9 µM | [17] 32 µM
not listed: [3] | [14] | [19] | [20]
inactive: all other assays above

CNC(=O)Oc1cccc(N=CN(C)C)c1
active: [5] 39 µM | [11] 26.6 µM
not listed: [3] | [14] | [19]
inactive: all other assays above

CCC(C)(NC(=O)c1cc(Cl)c(C)c(Cl)c1)C(=O)CCl (stereo not given)
active: [2] 14.1 µM | [4] 27 µM | [5] 7.99 µM | [6] 12 µM | [7] 27.3 µM | [9] 26.1 µM | [10] 20 µM | [11] 13.6 µM | [12] 10.5 µM | [13] 34 µM | [14] 32.8 µM | [17] 29.7 µM | [18] 31.5 µM
inactive: [1] | [8] | [15]

[2H]C1([2H])[n+]2ccccc2-c2cccc[n+]2C1([2H])[2H]
active: [4] 2.08 µM | [9] 1.49 µM | [18] 2.68 µM
not listed: [10] | [14] | [19] | [20]
inactive: all other assays above

N#CN
active: [15] 0.638 µM
not listed: [3] | [14] | [19] | [20]
inactive: all other assays above

CCOC1Oc2ccc(OS(C)(=O)=O)cc2C1(C)C (stereo not given)
active: [20] 24.1 µM | [11] 24 µM | [17] 26.5 µM
not listed: [3] | [14] | [19]
inactive: all other assays above
